Experimental data taken from PubChem BioAssay AID602376 (Johns Hopkins Ion Channel Center, 2012).
Potency and affinity values are given separately. Results filed as inconclusive are left out. Where a call stands in place of a potency, no number is given. Active and inactive are the calls of the source.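 How the source made its calls: active means raises choline transporter activity at one or more tested doses and gives a fitted dose-response curve; inconclusive means no clear call, values can overlap the other calls; inactive means no choline transporter activation at any dose, or no curve.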

Biological target: High affinity choline transporter 1 (Homo sapiens) (UniProt Q9GZV3)
Sequence (Q9GZV3 whole entry, looked up): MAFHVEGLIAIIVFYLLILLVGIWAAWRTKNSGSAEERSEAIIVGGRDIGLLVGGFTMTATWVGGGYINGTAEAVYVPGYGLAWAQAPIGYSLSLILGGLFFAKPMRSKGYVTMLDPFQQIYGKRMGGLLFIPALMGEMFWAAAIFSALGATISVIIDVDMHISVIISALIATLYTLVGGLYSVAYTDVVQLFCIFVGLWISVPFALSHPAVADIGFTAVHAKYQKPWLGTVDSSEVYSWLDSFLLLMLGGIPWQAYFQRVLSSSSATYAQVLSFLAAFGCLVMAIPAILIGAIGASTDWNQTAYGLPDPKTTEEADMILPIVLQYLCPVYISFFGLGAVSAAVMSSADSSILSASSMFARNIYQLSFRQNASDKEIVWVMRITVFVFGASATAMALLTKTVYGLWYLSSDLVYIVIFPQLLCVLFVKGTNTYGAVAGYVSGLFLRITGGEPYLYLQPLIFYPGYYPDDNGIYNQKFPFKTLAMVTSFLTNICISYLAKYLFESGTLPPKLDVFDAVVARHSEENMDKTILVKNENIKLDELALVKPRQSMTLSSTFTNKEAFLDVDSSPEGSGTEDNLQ
Test: CHT activators, dose response, cell-based, 10-point CRC, membrane potential dye (AID 602376)

CCOC(=O)c1c[nH]c2nc(C)ccc2c1=O
outcome: inactive

CCCCn1c(=N)n(CC(O)COc2ccccc2)c2ccccc21 (configuration not stated)
outcome: inactive

CCOc1ccc(S(=O)(=O)NCc2ccco2)c2ccccc12
outcome: inactive

O=c1c2ccccc2n(CC(O)CN2CCOCC2)c2ccccc12 (configuration not stated)
outcome: inactive

Cn1c(=O)c(=O)n(C)c2cc(S(=O)(=O)N3CCC(N4CCCCC4)CC3)ccc21
outcome: inactive

CC(C)C1Oc2ccccc2N(CC(=O)NC2CCCCC2)C1=O (configuration not stated)
outcome: inactive

N=c1c2c(n(Cc3ccc(Cl)c(Cl)c3)c3c1CCC3)CCCC2
outcome: inactive

CCOC(=O)C1CCN(C(=O)CCc2nnc3ccc(N4CCN(C)CC4)nn23)CC1
outcome: inactive

Cc1cccc2cc3c(N)c(C(=O)N4CCc5ccccc54)sc3nc12
outcome: inactive

CCOC(=O)c1cc2c(=O)n3ccccc3nc2n(CC2CCCO2)c1=NC(=O)/C=C/c1ccccc1 (configuration not stated)
outcome: inactive

COc1ccc(N2CCN(c3oc(COc4ccccc4)nc3C#N)CC2)cc1
outcome: inactive

CCOC(=O)c1c(C)nc2ccccc2c1-c1ccccc1
outcome: inactive

COc1cccc(C(c2nnnn2CCc2ccccc2)N2CCN(c3ccccc3)CC2)c1OC (configuration not stated)
outcome: inactive

CCC(C)(C)C1CCc2nc3ccccc3c(C(=O)OC(C)C(=O)Nc3c(C)n(C)n(-c4ccccc4)c3=O)c2C1 (configuration not stated)
outcome: inactive

CCc1cc2c(N3CCN(c4ccccc4)CC3)ncnc2s1
outcome: inactive

Cc1ccc(-c2c(C(=O)N(C)Cc3ccccc3)oc(=O)c3ccccc23)cc1
outcome: inactive

CCOC(=O)c1sc2nc(SCC#N)n(CCCN3CCCC3=O)c(=O)c2c1C
outcome: inactive
